Test results published in PubChem BioAssay.
The source made the active and inactive calls.

What was measured:
[1] = binders of probe aFSTL3 on microarray, primary screen, stem cell growth factor project, biochemical, small-molecule microarray, fluorescence 635/667 (AID 1064); details: higher = more signal;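 note: measures binding of the biotinylated anti-FSTL3 antibody to printed compounds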
[2] = binders from COS7 lysate, DM2A8 probe, primary screen, torsin A project, cell lysate, small-molecule microarray, fluorescence 635/667 (AID 1065); details: higher = more signal, COS7 lysate expressing mutant human TOR1A
[3] = binders of probe aFGF2 on microarray, primary screen, stem cell growth factor project, biochemical, small-molecule microarray, fluorescence 635/667 (AID 1067); details: higher = more signal;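 note: measures binding of biotinylated aFGF2 protein to printed compounds on slides; z-score merges feature fluorescence and signal-to-noise across triplicate slides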
[4] = binders of probe aFGF10 on microarray, primary screen, stem cell growth factor project, biochemical, small-molecule microarray, fluorescence 635/667 (AID 1071); details: higher = more signal;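 note: score merges 667 nm spot intensity and signal to noise from triplicate slides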
[5] = target: Neurogenic locus notch homolog protein 2 (Homo sapiens) (UniProt Q04721); test: Notch2 binders on small-molecule microarrays, primary screen, biochemical, small-molecule microarray, 635 nm fluorescence, stem cell growth factors (AID 1073); details: Notch2 binding, higher = more signal
[6] = target: Pro-neuregulin-1, membrane-bound isoform (Homo sapiens) (UniProt Q02297); test: NRG1 binders on small-molecule microarrays, primary screen, psychiatric disease protein project, biochemical, small-molecule microarray, fluorescence 635/667 (AID 1075); details: NRG1 binding, 635 nm fluorescence, higher = more signal;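 note: score combines 667 nm spot fluorescence with signal to noise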
[7] = system: Neuregulin-1 EGF-like domain; test: binders of neuregulin-1 EGF-like domain, primary screen, biochemical, small-molecule microarray, 635 nm fluorescence (AID 1081); details: small-molecule microarray binding, higher = more signal;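 note: binding of the protein to compounds printed on small-molecule microarray slides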
[8] = FRG1 promoter luciferase signal modulators, primary screen, FRG1 inhibition for FSHD, cell-based, C2C12 myotubes, firefly/Renilla luciferase, luminescence (AID 1084); details: higher = more signal, called active from +8 up or from −8 down
[9] = binders of probe aFST on microarray, primary screen, stem cell growth factor project, biochemical, small-molecule microarray, fluorescence 635/667 (AID 1086); details: higher = more signal;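 note: score merges 667 nm fluorescence with signal-to-noise of each printed compound spot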
[10] = binders of probe aHhip on microarray, primary screen, stem cell growth factor project, biochemical, small-molecule microarray, fluorescence 635/667 (AID 1087); details: higher = more signal;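 note: score merges spot fluorescence at 667nm with spot signal to noise ratio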
[11] = system: PRMT1 (protein arginine N-methyltransferase 1); test: PRMT1 binders on small-molecule microarrays, primary screen, biochemical, small-molecule microarray, 635 nm fluorescence (AID 1088); details: small-molecule microarray binding, higher = more signal;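 note: binding of Prmt1 protein to compounds spotted on small-molecule microarray slides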
[12] = yeast growth modulation, basal conditions, primary screen, YJM789 clinical isolate, OD600, 24 h (AID 1089);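 note: growth of clinical yeast isolate S. cerevisiae YJM 789 seeded 1000 cells per well; test concentration not given here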; details: S. cerevisiae YJM789 growth, higher = more signal, called active from +8 up or from −8 down
[13] = fission yeast growth modulation, primary screen, strain 972, OD600, 24 h, no modulator (AID 1090);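 note: basal condition with compound alone and no growth modifier present; test concentration not given here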; details: S. pombe 972 growth, higher = more signal, called active from +8 up or from −8 down
[14] = S. cerevisiae growth modulation with rapamycin, primary screen, strain BY4716, OD600, 96 h (AID 1091); details: higher = more signal, called active from +8 up or from −8 down; note: test concentration not given here
[15] = target: Torsin-1A-interacting protein 2 (Homo sapiens) (UniProt Q8NFQ8); test: LULL1 binders on small-molecule microarray, primary screen, cell lysate, human LULL1 lysate, 635/667 nm fluorescence (AID 1092); details: hLULL1 lysate binding, 635 nm fluorescence, higher = more signal;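 note: probe is lysate of COS7 cells overexpressing human LULL1; score merges per-feature 667 nm fluorescence with signal-to-noise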
[16] = E. coli growth modulation, two-sided OD650, primary screen, E. coli filamentation project, strain DRC41, 24 h (AID 1093); details: OD650, 24 h, higher = more signal, called active from +8 up or from −8 down;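 note: MC1000 strain lacking acrAB efflux and sulA so SOS filamentation is blocked; test concentration not given here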
[17] = small-molecule microarray binders of probe aLefty2, primary screen, biochemical, biotinylated probe, 635/667 nm fluorescence (AID 1094); details: higher = more signal;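 note: score merges spot fluorescence near 667 nm with spot signal-to-noise ratio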
[18] = system: Noggin (protein binding on small-molecule microarray); test: Noggin binders on small-molecule microarray, primary screen, biochemical, 635/667 nm fluorescence (AID 1095); details: 635 nm fluorescence, higher = more signal;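 note: score merges 667 nm feature fluorescence with signal to noise over triplicate slides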
[19] = target: Neurogenic locus notch homolog protein 3 (Homo sapiens) (UniProt Q9UM47); test: NOTCH3 binders on small-molecule microarray, primary screen, biochemical, 635/667 nm fluorescence (AID 1096); details: NOTCH3 binding, 635 nm fluorescence, higher = more signal
[20] = small-molecule microarray binders of probe aEGFR, primary screen, biochemical, biotinylated probe, 635/667 nm fluorescence (AID 1097); details: higher = more signal;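 note: probe is a biotinylated anti-EGFR antibody binding compounds printed on slides; score combines fluorescence near 667 nm and signal to noise of each spot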

Sequence of Pro-neuregulin-1, membrane-bound isoform (Homo sapiens) (Q02297 whole entry, looked up, the tested form may be a part, canonical isoform): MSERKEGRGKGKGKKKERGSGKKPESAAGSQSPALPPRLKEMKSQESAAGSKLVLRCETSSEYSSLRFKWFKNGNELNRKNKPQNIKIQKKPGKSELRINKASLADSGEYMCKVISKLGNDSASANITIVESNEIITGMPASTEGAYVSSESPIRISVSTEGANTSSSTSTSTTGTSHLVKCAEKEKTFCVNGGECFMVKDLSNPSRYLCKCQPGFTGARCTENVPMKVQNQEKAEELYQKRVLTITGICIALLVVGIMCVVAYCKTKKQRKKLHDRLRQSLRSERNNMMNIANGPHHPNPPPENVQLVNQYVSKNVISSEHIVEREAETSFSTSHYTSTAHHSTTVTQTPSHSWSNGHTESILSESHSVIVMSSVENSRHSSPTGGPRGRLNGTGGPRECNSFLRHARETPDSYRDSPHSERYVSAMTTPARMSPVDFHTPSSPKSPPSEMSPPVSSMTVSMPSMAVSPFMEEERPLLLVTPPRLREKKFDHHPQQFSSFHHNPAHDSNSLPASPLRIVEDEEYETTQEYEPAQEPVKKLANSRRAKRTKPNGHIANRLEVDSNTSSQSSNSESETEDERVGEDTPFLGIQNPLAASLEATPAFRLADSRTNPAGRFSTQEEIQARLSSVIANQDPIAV
Sequence of Torsin-1A-interacting protein 2 (Homo sapiens) (Q8NFQ8 whole entry, looked up): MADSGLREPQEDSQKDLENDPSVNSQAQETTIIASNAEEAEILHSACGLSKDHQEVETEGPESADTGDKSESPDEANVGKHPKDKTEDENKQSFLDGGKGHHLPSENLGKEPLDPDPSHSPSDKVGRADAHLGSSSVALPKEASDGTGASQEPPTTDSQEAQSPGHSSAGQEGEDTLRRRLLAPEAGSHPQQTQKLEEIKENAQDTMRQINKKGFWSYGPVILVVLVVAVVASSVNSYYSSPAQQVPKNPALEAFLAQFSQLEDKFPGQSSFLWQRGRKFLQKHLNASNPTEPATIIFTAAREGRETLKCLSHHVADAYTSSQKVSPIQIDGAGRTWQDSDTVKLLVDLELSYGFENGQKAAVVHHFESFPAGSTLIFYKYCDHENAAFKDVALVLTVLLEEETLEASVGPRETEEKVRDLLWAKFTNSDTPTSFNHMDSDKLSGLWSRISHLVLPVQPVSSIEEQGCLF
Sequence of Neurogenic locus notch homolog protein 3 (Homo sapiens) (Q9UM47 whole entry, looked up): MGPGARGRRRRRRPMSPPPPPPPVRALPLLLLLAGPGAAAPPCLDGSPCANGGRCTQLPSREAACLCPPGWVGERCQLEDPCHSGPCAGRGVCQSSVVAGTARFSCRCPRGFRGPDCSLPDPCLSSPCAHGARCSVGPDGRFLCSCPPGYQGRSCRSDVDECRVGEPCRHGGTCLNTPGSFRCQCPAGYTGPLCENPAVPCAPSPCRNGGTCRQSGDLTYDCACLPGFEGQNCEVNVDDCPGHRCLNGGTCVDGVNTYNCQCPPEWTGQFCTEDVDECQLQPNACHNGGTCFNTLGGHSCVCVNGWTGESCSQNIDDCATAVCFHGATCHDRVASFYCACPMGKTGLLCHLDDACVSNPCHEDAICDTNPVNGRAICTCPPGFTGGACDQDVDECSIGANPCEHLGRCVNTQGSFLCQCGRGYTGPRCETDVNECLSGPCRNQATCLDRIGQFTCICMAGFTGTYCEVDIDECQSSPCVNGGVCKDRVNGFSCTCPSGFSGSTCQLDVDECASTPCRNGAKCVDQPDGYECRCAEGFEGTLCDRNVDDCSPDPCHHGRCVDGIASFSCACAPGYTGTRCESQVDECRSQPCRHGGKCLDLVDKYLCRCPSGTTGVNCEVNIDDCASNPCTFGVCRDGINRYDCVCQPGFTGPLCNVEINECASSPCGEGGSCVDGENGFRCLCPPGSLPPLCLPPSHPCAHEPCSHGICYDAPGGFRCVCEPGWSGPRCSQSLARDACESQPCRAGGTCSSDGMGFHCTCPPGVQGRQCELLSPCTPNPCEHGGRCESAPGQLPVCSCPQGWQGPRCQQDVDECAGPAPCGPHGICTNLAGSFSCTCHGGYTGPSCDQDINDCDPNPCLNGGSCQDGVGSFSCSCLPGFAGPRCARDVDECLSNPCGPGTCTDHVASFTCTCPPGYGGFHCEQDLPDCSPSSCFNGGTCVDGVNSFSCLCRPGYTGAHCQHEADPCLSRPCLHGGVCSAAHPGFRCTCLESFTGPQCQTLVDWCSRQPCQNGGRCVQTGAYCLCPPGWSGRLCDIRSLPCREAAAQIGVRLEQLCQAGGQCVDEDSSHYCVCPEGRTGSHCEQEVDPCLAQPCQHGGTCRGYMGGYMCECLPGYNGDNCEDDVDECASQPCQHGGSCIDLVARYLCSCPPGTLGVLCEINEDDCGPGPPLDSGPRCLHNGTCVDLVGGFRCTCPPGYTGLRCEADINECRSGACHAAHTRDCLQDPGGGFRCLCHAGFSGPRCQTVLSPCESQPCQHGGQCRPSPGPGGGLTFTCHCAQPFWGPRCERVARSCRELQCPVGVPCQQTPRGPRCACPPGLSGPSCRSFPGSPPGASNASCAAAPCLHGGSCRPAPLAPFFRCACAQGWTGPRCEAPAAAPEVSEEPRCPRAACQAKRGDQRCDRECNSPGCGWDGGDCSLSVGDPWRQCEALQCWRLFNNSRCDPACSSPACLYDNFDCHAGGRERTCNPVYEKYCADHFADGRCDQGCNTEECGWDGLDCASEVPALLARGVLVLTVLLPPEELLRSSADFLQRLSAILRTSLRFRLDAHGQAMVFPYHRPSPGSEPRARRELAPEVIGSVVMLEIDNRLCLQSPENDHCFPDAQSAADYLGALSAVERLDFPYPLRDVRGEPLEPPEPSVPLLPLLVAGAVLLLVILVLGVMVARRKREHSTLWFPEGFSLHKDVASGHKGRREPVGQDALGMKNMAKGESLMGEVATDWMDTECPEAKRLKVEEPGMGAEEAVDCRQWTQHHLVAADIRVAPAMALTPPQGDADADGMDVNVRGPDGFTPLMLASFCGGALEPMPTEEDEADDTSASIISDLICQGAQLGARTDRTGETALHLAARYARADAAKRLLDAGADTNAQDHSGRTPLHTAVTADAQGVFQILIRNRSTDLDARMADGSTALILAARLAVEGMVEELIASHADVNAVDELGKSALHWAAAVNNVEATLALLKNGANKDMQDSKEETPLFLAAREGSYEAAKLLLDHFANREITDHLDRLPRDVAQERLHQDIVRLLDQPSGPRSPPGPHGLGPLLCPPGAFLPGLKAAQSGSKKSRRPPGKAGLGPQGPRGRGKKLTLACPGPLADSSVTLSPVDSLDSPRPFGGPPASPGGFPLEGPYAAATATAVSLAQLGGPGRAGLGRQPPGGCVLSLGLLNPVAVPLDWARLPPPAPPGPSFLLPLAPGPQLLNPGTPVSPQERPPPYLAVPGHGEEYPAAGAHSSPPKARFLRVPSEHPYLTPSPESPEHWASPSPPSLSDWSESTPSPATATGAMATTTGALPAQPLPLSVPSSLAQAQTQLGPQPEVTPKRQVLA

Compound | composite z-score [1] | composite z-score [2] | composite z-score [3] | composite z-score [4] | composite z-score [5] | composite z-score [6] | composite z-score [7] | z-score [8] | composite z-score [9] | composite z-score [10] | composite z-score [11] | z-score [12] | z-score [13] | z-score [14] | composite z-score [15] | z-score [16] | composite z-score [17] | composite z-score [18] | composite z-score [19] | composite z-score [20]
C=CCNC(=O)[C@@H]1[C@H]2C(=O)O[C@H](c3ccccc3)[C@H](c3ccccc3)N2[C@H](c2ccccc2OCCO)[C@@]12C(=O)N(C(=O)OCCOC)c1ccc(C#CCCO)cc12 | -0.0812 | 0.693 | 0.0645 | 1.05 | 0.742 | 1.2 | 1.21 | 0.0106 (inactive) | -0.66 | 0.277 | 1.55 | 0.656 (inactive) | 0.619 (inactive) | 3.69 (inactive) | 2.88 | -0.625 (inactive) | -0.135 | 0.96 | 1.08 | 0.038
CCC(CC)C(O)C1C=CC2C(=O)N(C)C(=O)C2N1N1CCCCC1 (stereo not given) | 0.104 | 0.816 | 0.121 | 0.837 | 1.31 | 1.83 | 1.23 | 0.855 (inactive) | 1.29 | 0.281 | 1.36 | -0.059 (inactive) | 0.274 (inactive) | -0.537 (inactive) | 3.42 | -1.29 (inactive) | 0.0353 | 0.334 | 1.04 | 0.0142
NC(=O)NCC#Cc1ccc2c(c1)[C@]1(C(=O)N2)[C@H](C(=O)N2CCCCCCC2)[C@H]2C(=O)O[C@H](c3ccccc3)[C@H](c3ccccc3)N2[C@@H]1c1ccc(O)cc1 | 3.57 | 0.346 | 0.688 | 0.8 | 0.879 | 0.94 | 0.947 | 0.805 (inactive) | 2.99 | 2.75 | 1.55 | 0.463 (inactive) | 1.06 (inactive) | 1.47 (inactive) | 2.56 | -0.284 (inactive) | 1.65 | 1.85 | 1.15 | 0.944
O=c1cccc(-c2ccccc2C(F)(F)F)o1 | 0.912 | -0.0924 | 0.409 | -0.331 | -0.489 | -0.168 | 0.381 | 0.364 (inactive) | 0.862 | 0.173 | -0.205 | -0.35 (inactive) | -0.392 (inactive) | 0.591 (inactive) | 1.08 | -0.582 (inactive) | 0.659 | -0.798 | -0.85 | 0.323
COCCOC(=O)N1C(=O)[C@@]2(c3cc(C#CC4(O)CCCCCC4)ccc31)[C@H](C(=O)N1CCc3cc(OC)c(OC)cc3C1)[C@H]1C(=O)O[C@H](c3ccccc3)[C@H](c3ccccc3)N1[C@@H]2c1ccc(O)cc1 | -0.277 | 2.26 | -0.01 | 0.68 | 1.51 | 0.156 | 1.16 | -0.877 (inactive) | 0.101 | -0.0618 | 1.54 | 0.449 (inactive) | -0.929 (inactive) | 1.7 (inactive) | 2.96 | 1.55 (inactive) | -0.0699 | 1.44 | 1.05 | 1.04
C=C(/C(=C/C[C@@H](OC(C)=O)c1ccccc1OCCO)c1cc(C(=O)OC)ccc1OC)C(C)C | -0.101 | 0.179 | -0.049 | 0.643 | 0.632 | 0.685 | 0.5 | 0.178 (inactive) | -0.145 | -0.312 | 0.551 | 0.343 (inactive) | -0.377 (inactive) | -0.729 (inactive) | 0.231 | 0.505 (inactive) | -0.119 | 0.235 | -0.163 | 0.198
COc1cccc(C[C@H]2C[C@@H](CO[Si](C(C)C)(C(C)C)C(C)C)N3C(=O)[C@@]4(C(C)=O)O[C@@]23[C@@H]2C(=O)N(C)C(=O)[C@@H]24)c1 | -0.43 | 0.199 | -0.0697 | 0.933 | 1.16 | 1.01 | 0.93 | -1.14 (inactive) | 0.307 | 0.113 | 1.56 | 0.368 (inactive) | 0.827 (inactive) | 1.6 (inactive) | 0.189 | -0.929 (inactive) | -0.105 | 0.456 | 1.16 | 0.127
COc1ccc([Si](C)(C)[C@H]2[C@H](CCn3cc([C@H](O)c4ccccc4)nn3)O[C@@]3(C(=O)N(C)c4c(Br)cc(C)cc43)[C@@H]2C)cc1 | -0.0258 | 0.48 | -0.113 | -0.327 | -0.442 | 0.218 | 0.881 | -0.905 (inactive) | -0.438 | -0.0994 | 0.661 | 0.31 (inactive) | 0.467 (inactive) | 1.34 (inactive) | -0.168 | 0.832 (inactive) | -0.138 | 1.96 | -0.615 | -0.179
COc1ccc([Si](C)(C)[C@@H]2[C@@H](CCO)O[C@]3(C(=O)N(Cc4ccccc4)c4ccc(N5C(=O)c6ccccc6Oc6ccccc65)cc43)[C@H]2C)cc1 | -0.0276 | -0.662 | -0.0962 | 0.379 | -0.236 | 0.992 | 0.671 | 0.816 (inactive) | -0.089 | -0.284 | 0.182 | 1.32 (inactive) | 0.381 (inactive) | 8.27 (active) | 1.21 | 1.13 (inactive) | -0.136 | 0.245 | 0.057 | -0.19
